Laboratory results: PubChem BioAssay (EPA / NIEHS)
The source made the active and inactive calls. The calls were made as follows: active = hit-call score of the fitted dose curve at least 0.9, where 1 is the maximum; inactive = score below 0.9.

Experiments:
[1] = BSK_CASM3C_SRB: Viability Assessment in the BioMAP Diversity Plus: CASM3C Assay (AID 2283050); details: primary human coronary artery smooth muscle cells;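 also: total protein by SRB staining as cytotoxicity measure in parallel cultures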
[2] = read-out: Thrombomodulin, THBD (gene 7056); assay: BSK_CASM3C_Thrombomodulin: BioMAP Diversity Plus: CASM3C Assay for Thrombomodulin Biomarker Activity (AID 2283051); details: primary human coronary artery smooth muscle cells; actives raise or lower the signal;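 also: thrombomodulin protein level measured by ELISA 24 h after dosing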
[3] = read-out: Tissue Factor, F3 (gene 2152); assay: BSK_CASM3C_TissueFactor: BioMAP Diversity Plus: CASM3C Assay for Tissue Factor Biomarker Activity (AID 2283052); details: primary human coronary artery smooth muscle cells; actives raise or lower the signal;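 also: cell surface tissue factor protein level read by ELISA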
[4] = read-out: Interferon-gamma inducible Protein 10 (IP10), CXCL10 (gene 3627); assay: BSK_hDFCGF_IP10: BioMAP Diversity Plus: hDFCGF Assay for Interferon-gamma inducible Protein 10 (IP10) Biomarker Activity (AID 2283053); details: primary human foreskin fibroblasts; actives raise or lower the signal
Summary of the method: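 Human foreskin fibroblast primary cells (hDFCGF system) were dosed with chemical and assayed at 24 h; IP-10 measured by ELISA. Activity fitted bidirectionally relative to DMSO negative control as baseline.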

[5] = read-out: Vascular cell adhesion molecule 1 (VCAM1), VCAM1 (gene 7412); assay: BSK_CASM3C_VCAM1: BioMAP Diversity Plus: CASM3C Assay for Vascular cell adhesion molecule 1 (VCAM1) Biomarker Activity (AID 2283055); details: primary human coronary artery smooth muscle cells; actives raise or lower the signal;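 also: VCAM-1 protein level quantified by ELISA on the cells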
[6] = read-out: Collagen III, COL3A1 (gene 1281); assay: BSK_hDFCGF_CollagenIII: BioMAP Diversity Plus: hDFCGF Assay for Collagen III Biomarker Activity (AID 2283056); details: primary human foreskin fibroblasts; actives raise or lower the signal
Summary of the method: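 Human foreskin primary fibroblasts were exposed to test chemicals for 24 h, after which collagen III was quantified by ELISA. Activity was fitted bidirectionally against DMSO as negative control and baseline.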

[7] = read-out: Epidermal growth factor receptor (EGFR), EGFR (gene 1956); assay: BSK_hDFCGF_EGFR: BioMAP Diversity Plus: hDFCGF Assay for Epidermal growth factor receptor (EGFR) Biomarker Activity (AID 2283057); details: primary human foreskin fibroblasts; actives raise or lower the signal
Summary of the method: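 Primary human foreskin fibroblasts were exposed to compound for 24 h, after which cell-surface EGFR was quantified by ELISA. Activity was fitted bidirectionally against the DMSO negative control as baseline.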

[8] = read-out: Interleukin-8 (IL8), CXCL8 (gene 3576); assay: BSK_hDFCGF_IL8: BioMAP Diversity Plus: hDFCGF Assay for Interleukin-8 (IL8) Biomarker Activity (AID 2283058); details: primary human foreskin fibroblasts; actives raise or lower the signal
Summary of the method: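 hDFCGF human dermal fibroblasts; 24 h chemical exposure; IL-8 by ELISA; bidirectional curve fit vs DMSO baseline; gain or loss of signal scored.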

[9] = BSK_hDFCGF_Proliferation: Cell Proliferation Assessment in the BioMAP Diversity Plus: hDFCGF Assay (AID 2283059); details: primary human foreskin fibroblasts;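 also: curves fitted for both rise and fall of signal versus DMSO baseline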
Summary of the method: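 Total protein read at 560 nm after 0.1% SRB staining of TCA-fixed human skin fibroblasts, […]. Activity is fitted in both directions relative to DMSO as baseline.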

[10] = read-out: Macrophage colony-stimulating factor (MCSF), CSF1 (gene 1435); assay: BSK_hDFCGF_MCSF: BioMAP Diversity Plus: hDFCGF Assay for Macrophage colony-stimulating factor (MCSF) Biomarker Activity (AID 2283060); details: primary human foreskin fibroblasts; actives raise or lower the signal
Summary of the method: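 Human foreskin primary fibroblasts were treated with test chemical for 24 h, and M-CSF was then measured by ELISA. Data were fitted bidirectionally against DMSO as the negative control and activity baseline.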

[11] = read-out: TIMP metallopeptidase inhibitor 1 (TIMP1), TIMP1 (gene 7076); assay: BSK_hDFCGF_TIMP1: BioMAP Diversity Plus: hDFCGF Assay for TIMP metallopeptidase inhibitor 1 (TIMP1) Biomarker Activity (AID 2283062); details: primary human foreskin fibroblasts; actives raise or lower the signal
Summary of the method: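 Primary human foreskin fibroblasts in the hDFCGF system were dosed with compound for 24 h, then TIMP-1 was measured by ELISA. Activity was fitted bidirectionally relative to DMSO control; parallel SRB staining assessed cytotoxicity.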

[12] = read-out: Monokine induced gamma interferon (MIG), CXCL9 (gene 4283); assay: BSK_hDFCGF_MIG: BioMAP Diversity Plus: hDFCGF Assay for Monokine induced gamma interferon (MIG) Biomarker Activity (AID 2283063); details: primary human foreskin fibroblasts; actives raise or lower the signal
Summary of the method: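 ELISA read-out of MIG from primary human dermal fibroblasts 24 h post-dosing. Gain or loss of signal fitted bidirectionally, DMSO as baseline.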

[13] = read-out: Matrix Metallopeptidase 1 (MMP1), MMP1 (gene 4312); assay: BSK_hDFCGF_MMP1: BioMAP Diversity Plus: hDFCGF Assay for Matrix Metallopeptidase 1 (MMP1) Biomarker Activity (AID 2283064); details: primary human foreskin fibroblasts; actives raise or lower the signal
Summary of the method: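 Primary human foreskin fibroblasts in the hDFCGF system were dosed with test chemical, and MMP1 was measured by ELISA 24 h later. Values come from bidirectional curve fitting against the DMSO baseline.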

[14] = read-out: Plasminogen activator inhibitor-1 (PAI1), SERPINE1 (gene 5054); assay: BSK_hDFCGF_PAI1: BioMAP Diversity Plus: hDFCGF Assay for Plasminogen activator inhibitor-1 (PAI1) Biomarker Activity (AID 2283066); details: primary human foreskin fibroblasts; actives raise or lower the signal
Summary of the method: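 Human foreskin fibroblasts in the hDFCGF system were dosed with compound for 24 h; PAI-1 was quantified by ELISA. Bidirectional curve fitting used DMSO as negative control and baseline.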

[15] = read-out: Intercellular Adhesion Molecule 1 (ICAM1), ICAM1 (gene 3383); assay: BSK_KF3CT_ICAM1: BioMAP Diversity Plus: KF3CT Assay for Intercellular Adhesion Molecule 1 (ICAM1) Biomarker Activity (AID 2283067); details: primary human keratinocytes with fibroblasts; actives raise or lower the signal
Summary of the method: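 Human keratinocyte plus foreskin fibroblast primary co-culture was exposed to chemical for 24 h. ICAM-1 was then quantified by ELISA, and the data were fit bidirectionally against DMSO as the negative control and baseline.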

[16] = read-out: Interferon-gamma inducible Protein 10 (IP10), CXCL10 (gene 3627); assay: BSK_KF3CT_IP10: BioMAP Diversity Plus: KF3CT Assay for Interferon-gamma inducible Protein 10 (IP10) Biomarker Activity (AID 2283068); details: primary human keratinocytes with fibroblasts; actives raise or lower the signal
Summary of the method: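 Human keratinocyte plus foreskin fibroblast primary co-culture exposed to test chemical for 24 h; IP-10 measured by ELISA. Concentration-response fitted bidirectionally against DMSO control as baseline.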

[17] = BSK_KF3CT_SRB: Viability Assessment in the BioMAP Diversity Plus: KF3CT Assay (AID 2283069); details: primary human keratinocytes with fibroblasts;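 also: total protein by sulforhodamine B staining as a cytotoxicity measure; read 24 h after compound addition; fitted for both signal gain and loss against DMSO baseline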
Summary of the method: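 Human primary keratinocyte plus foreskin fibroblast co-culture exposed to chemicals for 24 h. Total protein measured by 0.1% sulforhodamine B staining after 10% TCA fixation, read at 560 nm; bidirectional fitting versus DMSO baseline.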

[18] = read-out: TIMP metallopeptidase inhibitor 2 (TIMP2), TIMP2 (gene 7077); assay: BSK_KF3CT_TIMP2: BioMAP Diversity Plus: KF3CT Assay for TIMP metallopeptidase inhibitor 2 (TIMP2) Biomarker Activity (AID 2283071); details: primary human keratinocytes with fibroblasts; actives raise or lower the signal
Summary of the method: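 Human primary keratinocyte/foreskin fibroblast co-culture dosed with chemical and sampled at 24 h. TIMP-2 levels quantified by ELISA; bidirectional fitting against DMSO negative control as baseline.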

[19] = read-out: Matrix Metallopeptidase 9 (MMP9), MMP9 (gene 4318); assay: BSK_KF3CT_MMP9: BioMAP Diversity Plus: KF3CT Assay for Matrix Metallopeptidase 9 (MMP9) Biomarker Activity (AID 2283074); details: primary human keratinocytes with fibroblasts; actives raise or lower the signal;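 as to AC50: MMP9 protein level quantified by ELISA in the co-culture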
Summary of the method: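 Keratinocyte plus foreskin fibroblast human primary skin co-culture was dosed with chemical and MMP-9 was quantified by ELISA 24 h later. Bidirectional curve fitting used DMSO as negative control and activity baseline.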

[20] = read-out: CD40, CD40 (gene 958); assay: BSK_LPS_CD40: BioMAP Diversity Plus: LPS Assay for CD40 Biomarker Activity (AID 2283076); details: primary human HUVEC with PBMC; actives raise or lower the signal
Summary of the method: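 Primary human umbilical vein endothelial cells co-cultured with peripheral blood mononuclear cells, LPS-stimulated, were dosed with chemical and read 24 h later. CD40 levels were measured by ELISA and fitted bidirectionally against DMSO as negative control and baseline.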

Measured: AC50

CC(=O)/C=C/c1ccccc1
active: [20] 20 µM
inactive: all other assays above

CCC(C)c1cc([N+](=O)[O-])cc([N+](=O)[O-])c1OC(=O)C=C(C)C (stereo not given)
active: [1] 30.3 µM | [3] 7.73 µM | [4] 7.21 µM | [5] 20.5 µM | [6] 5.31 µM | [9] 5.09 µM | [10] 6.13 µM | [11] 12 µM | [12] 9.88 µM | [13] 12.3 µM | [14] 3.95 µM | [15] 25 µM | [16] 13.9 µM | [17] 31.7 µM | [18] 21.1 µM | [19] 14.8 µM | [20] 7.46 µM
inactive: [2] | [7] | [8]

CCCCCCCCCCCC#N
active: [1] 29.3 µM | [4] 28.8 µM | [5] 20.6 µM | [9] 10.1 µM | [10] 28.8 µM | [11] 33 µM | [12] 29.7 µM | [13] 37.7 µM | [14] 31.8 µM | [20] 30.8 µM
inactive: [2] | [3] | [6] | [7] | [8] | [15] | [16] | [17] | [18] | [19]

CCc1cc(C)cc(CC)c1-c1c(OC(=O)C(C)(C)C)n2n(c1=O)CCOCC2
active: [3] 8.26 µM | [9] 25.2 µM | [14] 3.97 µM | [18] 3.97 µM
inactive: all other assays above

C=CC(=O)OCC(CC)CCCC (stereo not given)
active: [1] 31.7 µM | [4] 27.6 µM | [5] 20 µM | [6] 20 µM | [9] 30.3 µM | [10] 20 µM | [11] 27.5 µM | [12] 30.5 µM | [13] 30.4 µM | [14] 20 µM
inactive: [2] | [3] | [7] | [8] | [15] | [16] | [17] | [18] | [19] | [20]

CC(C)CCCCCCCOP(=O)(Oc1ccccc1)Oc1ccccc1
active: [1] 20 µM | [4] 9.26 µM | [6] 5.29 µM | [7] 3.97 µM | [8] 25.7 µM | [9] 3.16 µM | [10] 8.47 µM | [11] 12.8 µM | [12] 11 µM | [13] 20 µM | [14] 8.46 µM | [16] 30.3 µM | [17] 25.7 µM | [18] 16.1 µM | [19] 11.2 µM | [20] 11.3 µM
inactive: [2] | [3] | [5] | [15]
